# PubChem BioAssay AID1159580 (chemical genetic matrix, 2015)
# Where “and” joins values, the source holds several entries; their conditions need not be identical. Identical values can stand only once. Screen size: about 5,500 compounds; about 2,000 (36%) were called active. Not shown: some 18% with an inconclusive outcome. This is one part of the list. A number with no mark means an inactive call. Cut-off read from the data, not from the text of the source: active = normalized growth mostly below about 0.91 (no sharp cut-off); inconclusive = no clear call, values can overlap the other calls; inactive = mostly above about 0.92.
# Test: chemical genetic growth profiling, strain panel (AID 1159580);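 note: tested at 20 µM; growth read once vehicle control cultures reached saturation at 30 °C; 1 = growth at the plate median or of vehicle wells; lower values mean less growth of the strain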
# Conditions: S. cerevisiae deletion strains, growth OD
smiles,measurement,setting,value
CC[n+]1c(-c2ccccc2)c2cc(N)ccc2c2ccc(N)cc21,normalized growth,"locus YAL013W, strain DEP1, hits give low values",0.879 (active)
same,normalized growth,"locus YAL021C, strain ccr4, hits give low values",0.918
same,normalized growth,"locus YAL026C, strain drs2, hits give low values",0.966
same,normalized growth,"locus YAL030W, strain snc1, hits give low values",0.971
same,normalized growth,"locus YBL061C, strain skt5, hits give low values",0.974
same,normalized growth,"locus YBR009C, strain hhf1, hits give low values",0.966
same,normalized growth,"locus YBR021W, strain FUR4, hits give low values",1.06
same,normalized growth,"locus YBR023C, strain chs3, hits give low values",0.979
same,normalized growth,"locus YBR171W, strain sec66, hits give low values",0.977
same,normalized growth,"locus YBR229C, strain ROT2, hits give low values",0.952
same,normalized growth,"locus YBR231C, strain swc5, hits give low values",0.966
same,normalized growth,"locus YBR279W, strain paf1, hits give low values",0.947
same,normalized growth,"locus YCL011C, strain gbp2, hits give low values",0.981
same,normalized growth,"locus YCL016C, strain dcc1, hits give low values",0.943
same,normalized growth,"locus YCL029C, strain bik1, hits give low values",0.664 (active)
same,normalized growth,"locus YCL069W, strain vba3, hits give low values",0.959
same,normalized growth,"locus YCR088W, strain abp1, hits give low values",0.954
same,normalized growth,"locus YDL005C, strain med2, hits give low values",0.99
same,normalized growth,"locus YDL035C, strain GPR1, hits give low values",0.703 (active)
same,normalized growth,"locus YDL040C, strain nat1, hits give low values",0.969
same,normalized growth,"locus YDL074C, strain BRE1, hits give low values",0.822
same,normalized growth,"locus YDL101C, strain DUN1, hits give low values",0.93
same,normalized growth,"locus YDL134C, strain PPH21, hits give low values",0.776 (active)
same,normalized growth,"locus YDL185W, strain tfp1, hits give low values",0.853 (active)
same,normalized growth,"locus YDL192W, strain arf1, hits give low values",0.922
same,normalized growth,"locus YDR001C, strain nth1, hits give low values",0.953
same,normalized growth,"locus YDR069C, strain doa4, hits give low values",0.974
same,normalized growth,"locus YDR101C, strain arx1, hits give low values",0.886 (active)
same,normalized growth,"locus YDR137W, strain rgp1, hits give low values",0.997
same,normalized growth,"locus YDR159W, strain sac3, hits give low values",1.02
same,normalized growth,"locus YDR162C, strain NBP2, hits give low values",0.706 (active)
same,normalized growth,"locus YDR195W, strain ref2",1.04
same,normalized growth,"locus YDR297W, strain sur2, hits give low values",0.954
same,normalized growth,"locus YDR318W, strain mcm21, hits give low values",0.885 (active)
same,normalized growth,"locus YDR334W, strain swr1, hits give low values",0.957
same,normalized growth,"locus YDR335W, strain msn5, hits give low values",0.983
same,normalized growth,"locus YDR388W, hits give low values",0.859 (active)
same,normalized growth,"locus YDR392W, strain spt3, hits give low values",0.965
same,normalized growth,"locus YDR502C, strain sam2, hits give low values",0.801 (active)
same,normalized growth,"locus YEL003W, strain gim4, hits give low values",0.956
same,normalized growth,"locus YEL037C, strain rad23, hits give low values",0.965
same,normalized growth,"locus YEL061C, strain CIN8 (second series), hits give low values",0.946
same,normalized growth,"locus YEL061C, strain CIN8, hits give low values",0.766 (active)
same,normalized growth,"locus YER015W, strain faa2, hits give low values",0.97
same,normalized growth,"locus YER016W, strain bim1, hits give low values",0.953
same,normalized growth,"locus YER110C, hits give low values",0.967
same,normalized growth,"locus YER111C, strain swi4, hits give low values",0.939
same,normalized growth,"locus YER155C, strain BEM2 (second series), hits give low values",0.939
same,normalized growth,"locus YER155C, strain BEM2, hits give low values",0.937
same,normalized growth,"locus YER167W, strain BCK2, hits give low values",0.756 (active)
same,normalized growth,"locus YFR010W, strain ubp6, hits give low values",0.97
same,normalized growth,"locus YGL078C, strain dbp3, hits give low values",0.898 (active)
same,normalized growth,"locus YGL086W, strain mad1, hits give low values",0.856 (active)
same,normalized growth,"locus YGL167C, strain pmr1, hits give low values",0.986
same,normalized growth,"locus YGL173C, strain kem1, hits give low values",0.96
same,normalized growth,"locus YGL227W, strain vid30, hits give low values",0.975
same,normalized growth,"locus YGL240W, strain doc1, hits give low values",1.01
same,normalized growth,"locus YGL248W, strain PDE1, hits give low values",0.845 (active)
same,normalized growth,"locus YGL253W, strain hxk2, hits give low values",0.94
same,normalized growth,"locus YGR135W, strain pre9, hits give low values",0.872 (active)
same,normalized growth,"locus YGR252W, strain gcn5, hits give low values",0.94
same,normalized growth,"locus YHR013C, strain ard1, hits give low values",0.988
same,normalized growth,"locus YHR027C, strain rpn1, hits give low values",0.954
same,normalized growth,"locus YHR030C, strain SLT2, hits give low values",0.906 (active) and 0.85 (active)
same,normalized growth,"locus YHR079C, strain IRE1 (second series), hits give low values",0.857 (active)
same,normalized growth,"locus YHR079C, strain IRE1, hits give low values",0.832 (active)
same,normalized growth,"locus YHR094C, strain hxt1, hits give low values",0.925
same,normalized growth,"locus YHR129C, strain ARP1, hits give low values",0.895 (active)
same,normalized growth,"locus YHR142W, strain chs7, hits give low values",0.974
same,normalized growth,"locus YHR200W, strain rpn10, hits give low values",0.864 (active)
same,normalized growth,"locus YIL066C, strain RNR3, hits give low values",0.827 (active)
same,normalized growth,"locus YIL073C, strain SPO22, hits give low values",0.662 (active)
same,normalized growth,"locus YIL125W, strain kgd1, hits give low values",0.88 (active)
same,normalized growth,"locus YIR030C, strain dcg1, hits give low values",0.889 (active)
same,normalized growth,"locus YJL092W, strain hpr5, hits give low values",0.946
same,normalized growth,"locus YJL095W, strain BCK1 (second series), hits give low values",0.979
same,normalized growth,"locus YJL095W, strain BCK1, hits give low values",0.79 (active) and 0.852 (active)
same,normalized growth,"locus YJL115W, strain asf1, hits give low values",0.926
same,normalized growth,"locus YJL129C, strain trk1, hits give low values",1.08
same,normalized growth,"locus YJL134W, strain LCB3, hits give low values",0.924 (active)
same,normalized growth,"locus YJL154C, strain vps35, hits give low values",0.949
same,normalized growth,"locus YJL164C, strain tpk1, hits give low values",0.963
same,normalized growth,"locus YJL166W, strain qcr8, hits give low values",0.993
same,normalized growth,"locus YJL168C, strain set2, hits give low values",0.915 (active)
same,normalized growth,"locus YJL187C, strain SWE1 (second series), hits give low values",0.819 (active)
same,normalized growth,"locus YJL187C, strain SWE1, hits give low values",0.995
same,normalized growth,"locus YJR043C, strain POL32, hits give low values",0.687 (active)
same,normalized growth,"locus YJR066W, strain TOR1, hits give low values",0.773 (active)
